Reference: PubChem BioAssay
Inconclusive results are not listed. For some assays here: Entries with a potency or affinity are not part of this list. Activity calls are given as the source filed them.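 How the source made its calls, unless noted: active means z-score of at least 1.8 in each of two replicates, scored against plate mean and spread of sample wells; inactive means the rest.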

Experiments:
[1] = blockers of polyQ-driven CASP3 activation – cell-based (AID 1583); conditions: polyglutamine-induced caspase-3 activation, cell assay; stronger effect = higher value;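 tested at 10 µM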
[2] = yeast 75Q aggregation reduction – 75Q-TubU reporter (AID 1593); conditions: Yeast 75Q polyglutamine aggregation reporter
[3] = restoration of touch response, mutant HTT neurons – whole organism, C. elegans mechanosensory neurons, N-terminal huntingtin (AID 1599); conditions: C. elegans polyQ-huntingtin mechanosensory neurons, stronger effect = higher value
[4] = blockers of cytochrome c efflux from mitochondria – biochemical, purified mitochondria (AID 1603); conditions: stronger effect = lower value;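 further: mouse liver mitochondria challenged with calcium chloride; signal normalized to the plate average as 100%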
[5] = polyglutamine aggregate formation blockers (AID 1604); conditions: polyglutamine-induced protein aggregation inhibition assay; stronger effect = higher value; tested at 2.5 µM
[6] = glutamate transport activators, MN-1 cells, MN-1 cell line (AID 1612); conditions: MN-1 motor neuron cells, stronger effect = higher value;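 further: tested at 1 µM final; 0% = mean of DMSO vehicle wells on each plate; positive means more glutamate uptake than control and negative means less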
[7] = 75Q-TubH aggregate inhibition, S. cerevisiae, yeast (AID 1616); conditions: S. cerevisiae 75Q-TubH polyglutamine aggregation suppression; stronger effect = higher value
[8] = target: Huntingtin (Homo sapiens) (UniProt P42858); experiment: mutant huntingtin aggregation blockers – QA1, dose response (AID 1584); conditions: in vitro mutant huntingtin aggregation assay; confirmation test; at 10 µM; stronger effect = lower value
[9] = rescue of PC12 cells from polyQ htt toxicity – LDH release (AID 1610); conditions: PC12 mutant huntingtin toxicity, final LDH at 4 uM, stronger effect = lower value
[10] = GFP-Q80 aggregate reduction, neuronal-like cells, cell-based, NGF-treated PC12, GFPQ80 (AID 1614); conditions: PC12 NGF-treated GFP-polyQ80 inclusion reduction;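 further: lower means fewer inclusions and 0 means no inclusions at all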
[11] = galactose survival enhancers in mitochondrial complex I cybrids – cell-based, galactose medium, ATP luminescence, primary screen (AID 1645843); conditions: complex I mutant cybrid cells, 72 h, stronger effect = higher value;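 further: positive z means more ATP and so rescue of galactose-driven cybrid death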
[12] = target: ATP-dependent translocase ABCB1 (Homo sapiens) (UniProt P08183); experiment: P-glycoprotein substrate transport blockade – cell-based (AID 377; in the data active means fluorescence slope change above about 50%); conditions: MDR1-expressing cells, fluorescent substrate accumulation slope; stronger effect = higher value; concentration not given here
Sequence of ATP-dependent translocase ABCB1 (Homo sapiens) (P08183 whole entry, looked up): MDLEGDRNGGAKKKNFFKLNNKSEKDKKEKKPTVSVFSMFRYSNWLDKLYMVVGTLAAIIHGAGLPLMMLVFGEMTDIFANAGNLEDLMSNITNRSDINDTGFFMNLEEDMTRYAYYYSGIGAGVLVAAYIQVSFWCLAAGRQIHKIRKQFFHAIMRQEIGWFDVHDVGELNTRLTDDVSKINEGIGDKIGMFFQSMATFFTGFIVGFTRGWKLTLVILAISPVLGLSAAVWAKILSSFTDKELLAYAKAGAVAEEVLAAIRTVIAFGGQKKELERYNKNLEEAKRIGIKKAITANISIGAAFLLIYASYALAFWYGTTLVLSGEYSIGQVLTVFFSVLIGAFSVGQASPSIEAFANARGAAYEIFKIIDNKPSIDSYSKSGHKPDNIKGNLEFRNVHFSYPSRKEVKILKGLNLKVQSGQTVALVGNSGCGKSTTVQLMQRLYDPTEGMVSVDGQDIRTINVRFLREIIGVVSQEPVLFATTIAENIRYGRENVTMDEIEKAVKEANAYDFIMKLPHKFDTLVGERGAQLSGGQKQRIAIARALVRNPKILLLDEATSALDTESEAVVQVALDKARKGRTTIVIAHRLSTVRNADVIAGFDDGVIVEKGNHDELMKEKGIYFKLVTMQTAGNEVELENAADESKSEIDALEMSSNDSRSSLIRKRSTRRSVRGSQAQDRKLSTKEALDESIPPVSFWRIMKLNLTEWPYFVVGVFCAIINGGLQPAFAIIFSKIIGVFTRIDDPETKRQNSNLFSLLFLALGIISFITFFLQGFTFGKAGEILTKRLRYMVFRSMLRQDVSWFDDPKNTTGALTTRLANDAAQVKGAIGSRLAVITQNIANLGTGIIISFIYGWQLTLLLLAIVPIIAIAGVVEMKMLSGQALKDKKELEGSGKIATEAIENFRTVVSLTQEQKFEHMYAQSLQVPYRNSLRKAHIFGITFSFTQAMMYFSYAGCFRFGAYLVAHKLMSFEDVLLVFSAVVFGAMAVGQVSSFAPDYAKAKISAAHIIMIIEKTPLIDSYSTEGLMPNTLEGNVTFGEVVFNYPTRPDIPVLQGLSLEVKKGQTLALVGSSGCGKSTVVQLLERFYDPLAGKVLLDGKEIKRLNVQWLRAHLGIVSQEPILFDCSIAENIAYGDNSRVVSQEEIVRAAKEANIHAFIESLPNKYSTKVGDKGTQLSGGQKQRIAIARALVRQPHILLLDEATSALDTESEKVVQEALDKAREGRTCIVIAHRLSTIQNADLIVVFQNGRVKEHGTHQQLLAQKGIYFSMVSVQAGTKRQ

Sequence of Huntingtin (Homo sapiens) (P42858 whole entry, looked up): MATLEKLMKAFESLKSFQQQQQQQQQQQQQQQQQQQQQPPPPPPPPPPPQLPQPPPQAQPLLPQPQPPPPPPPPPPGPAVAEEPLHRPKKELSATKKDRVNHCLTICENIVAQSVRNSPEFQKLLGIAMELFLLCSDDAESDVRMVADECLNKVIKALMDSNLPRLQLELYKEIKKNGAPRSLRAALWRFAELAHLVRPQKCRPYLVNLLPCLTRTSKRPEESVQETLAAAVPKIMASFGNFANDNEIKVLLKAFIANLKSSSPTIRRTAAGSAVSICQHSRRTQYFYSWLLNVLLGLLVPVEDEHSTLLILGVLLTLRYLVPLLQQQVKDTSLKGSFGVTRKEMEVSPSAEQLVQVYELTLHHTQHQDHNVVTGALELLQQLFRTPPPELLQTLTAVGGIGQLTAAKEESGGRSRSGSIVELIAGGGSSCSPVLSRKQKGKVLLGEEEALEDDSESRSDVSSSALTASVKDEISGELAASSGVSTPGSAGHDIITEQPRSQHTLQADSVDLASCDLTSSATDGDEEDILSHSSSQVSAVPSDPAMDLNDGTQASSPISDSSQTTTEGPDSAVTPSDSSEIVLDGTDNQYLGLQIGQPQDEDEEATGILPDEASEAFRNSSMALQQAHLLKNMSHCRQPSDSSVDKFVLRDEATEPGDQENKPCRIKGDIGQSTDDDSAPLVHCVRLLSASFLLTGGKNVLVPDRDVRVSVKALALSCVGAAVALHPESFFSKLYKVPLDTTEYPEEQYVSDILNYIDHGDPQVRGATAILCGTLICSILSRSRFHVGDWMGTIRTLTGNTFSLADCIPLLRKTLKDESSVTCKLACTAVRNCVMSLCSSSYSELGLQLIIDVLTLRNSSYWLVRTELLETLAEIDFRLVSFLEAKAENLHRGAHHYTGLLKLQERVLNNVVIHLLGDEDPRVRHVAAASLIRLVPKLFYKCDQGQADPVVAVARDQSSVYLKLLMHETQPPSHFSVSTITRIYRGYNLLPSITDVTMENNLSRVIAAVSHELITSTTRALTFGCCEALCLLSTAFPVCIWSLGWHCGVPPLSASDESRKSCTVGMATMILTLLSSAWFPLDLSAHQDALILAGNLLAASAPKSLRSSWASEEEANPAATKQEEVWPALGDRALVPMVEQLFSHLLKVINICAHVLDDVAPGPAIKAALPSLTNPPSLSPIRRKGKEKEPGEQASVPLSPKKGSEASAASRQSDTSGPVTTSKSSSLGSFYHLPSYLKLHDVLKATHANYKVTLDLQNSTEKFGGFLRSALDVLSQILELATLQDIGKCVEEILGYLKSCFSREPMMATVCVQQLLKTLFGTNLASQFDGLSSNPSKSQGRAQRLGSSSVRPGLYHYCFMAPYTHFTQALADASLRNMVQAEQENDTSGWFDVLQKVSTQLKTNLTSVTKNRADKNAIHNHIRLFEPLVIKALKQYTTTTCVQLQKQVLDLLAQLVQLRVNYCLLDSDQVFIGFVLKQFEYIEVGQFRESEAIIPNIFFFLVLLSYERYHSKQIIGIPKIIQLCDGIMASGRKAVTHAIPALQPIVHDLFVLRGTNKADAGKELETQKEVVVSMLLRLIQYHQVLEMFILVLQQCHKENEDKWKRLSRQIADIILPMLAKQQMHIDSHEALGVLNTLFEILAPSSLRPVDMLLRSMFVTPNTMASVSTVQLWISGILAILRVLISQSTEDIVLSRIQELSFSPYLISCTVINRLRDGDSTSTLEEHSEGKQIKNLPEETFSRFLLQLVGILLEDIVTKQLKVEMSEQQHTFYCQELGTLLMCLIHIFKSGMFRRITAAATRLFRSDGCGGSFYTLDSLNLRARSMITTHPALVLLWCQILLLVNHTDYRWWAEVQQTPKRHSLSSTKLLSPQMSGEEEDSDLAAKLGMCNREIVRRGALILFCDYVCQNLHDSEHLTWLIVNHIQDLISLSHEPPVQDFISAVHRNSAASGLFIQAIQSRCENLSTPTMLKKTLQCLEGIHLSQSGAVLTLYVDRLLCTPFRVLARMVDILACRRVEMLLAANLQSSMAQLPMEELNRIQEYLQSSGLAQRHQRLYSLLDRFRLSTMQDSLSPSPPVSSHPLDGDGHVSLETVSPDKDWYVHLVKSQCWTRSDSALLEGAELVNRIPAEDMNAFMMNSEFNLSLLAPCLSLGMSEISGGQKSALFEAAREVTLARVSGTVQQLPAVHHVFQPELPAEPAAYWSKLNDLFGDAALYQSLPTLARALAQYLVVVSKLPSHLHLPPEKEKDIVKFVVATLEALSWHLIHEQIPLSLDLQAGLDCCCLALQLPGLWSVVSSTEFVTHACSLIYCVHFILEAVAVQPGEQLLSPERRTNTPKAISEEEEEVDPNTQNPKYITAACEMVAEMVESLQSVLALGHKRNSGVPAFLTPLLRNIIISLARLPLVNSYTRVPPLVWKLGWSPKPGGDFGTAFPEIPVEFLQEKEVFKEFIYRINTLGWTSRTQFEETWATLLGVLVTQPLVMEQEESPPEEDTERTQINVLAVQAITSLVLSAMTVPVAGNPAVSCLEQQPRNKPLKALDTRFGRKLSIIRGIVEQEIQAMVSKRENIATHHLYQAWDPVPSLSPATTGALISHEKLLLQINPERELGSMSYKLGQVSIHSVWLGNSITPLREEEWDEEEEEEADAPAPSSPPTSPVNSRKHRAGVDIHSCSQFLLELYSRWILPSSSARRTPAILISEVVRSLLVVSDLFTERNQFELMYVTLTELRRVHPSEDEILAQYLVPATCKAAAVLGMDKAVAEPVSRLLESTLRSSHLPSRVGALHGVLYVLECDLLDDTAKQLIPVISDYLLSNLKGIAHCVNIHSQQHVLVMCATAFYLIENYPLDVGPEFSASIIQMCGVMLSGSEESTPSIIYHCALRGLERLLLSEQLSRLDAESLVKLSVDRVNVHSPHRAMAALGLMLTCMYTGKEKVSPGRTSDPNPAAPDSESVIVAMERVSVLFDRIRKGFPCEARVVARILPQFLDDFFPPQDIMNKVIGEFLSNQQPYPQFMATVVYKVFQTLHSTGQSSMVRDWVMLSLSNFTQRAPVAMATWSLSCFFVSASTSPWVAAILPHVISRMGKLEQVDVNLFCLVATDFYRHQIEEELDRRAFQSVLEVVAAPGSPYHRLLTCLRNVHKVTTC

Row | SMILES | inhibition [1] [%] | score [2] | rescue above control [3] | cytochrome c release ratio [4] | inhibition of aggregation [5] [%] | glutamate uptake change [6] [%] | aggregation suppression score [7] | aggregation ratio [8] | normalised LDH release [9] | inclusion score [10] | z-score [11] | fluorescence slope change [12]
1 | O=C1Nc2ccc(Cl)cc2C(c2ccccc2)=NC1O (configuration not stated) | -2.46 | 1.01 | -7.17 | 1.14 | 32 | 0.27 | 0.898 |  |  |  |  | 
2 | C[C@@]1(C(=O)O)CC[C@]2(C)CC[C@]3(C)C4=CC=C5C=C(O)C(=O)C=C5[C@]4(C)CC[C@@]3(C)[C@@H]2C1 |  | 1.77 |  | 3.7 | 11.8 | -13.4 | 1.23 | 0.487 | 0.996 |  |  | 
3 | COc1ccc2c3c1O[C@H]1[C@@H](O)C=CC4[C@@H](C2)N(C)CC[C@@]341 (some centres not stated) | -19 | 1.17 | 2.82 | 0.92 | 61.9 | -22 | 1.22 |  |  | 2 |  | 
4 | CN1CC[C@]23c4c5ccc(O)c4O[C@H]2[C@H](O)C=CC3[C@H]1C5 (some centres not stated) | 2.86 | 1.09 | -1.93 | 1.03 | 32 | 6.58 | 1.13 |  |  | 2 |  | 
5 | O=c1c2cc(F)ccc2ncn1Cc1cn2ccccc2n1 |  |  |  |  |  |  |  |  |  |  | 0.245 (inactive) | 
6 | CCCOC1CCCN(C2CCN(C)CC2)C1 (configuration not stated) |  |  |  |  |  |  |  |  |  |  | -0.46 (inactive) | 
7 | CC(N)Cc1ccc2c(c1)OCO2 (configuration not stated) | -14.9 | 1.01 | -3.14 | 1 | 21.1 | -7.15 | 1.15 |  |  | 2 |  | 
8 | CC[C@H]1C(=O)OC[C@@H]1Cc1cccn1C | -1.44 | 1.44 | 2.37 | 0.94 | 42.5 | 10.3 | 1.24 |  |  | 2 |  | 
9 | CNC(C)C(=O)c1ccccc1 (configuration not stated) | -15.1 | 1.02 | -6.75 | 1.05 | 49.7 | -3.86 | 1.11 |  |  | 2 |  | 
10 | C[C@]12CCC3C(CC[C@@H]4C[C@H](O)CC[C@]34C)C1CCC2=O (some centres not stated) | 61 | 0.81 | -3.82 | 0.77 | 91.7 | -9.61 | 0.472 |  |  |  |  | 
11 | CN1C(=O)CN=C(c2ccccc2F)c2cc([N+](=O)[O-])ccc21 | 9.27 | 0.97 | -7.57 | 0.83 | 22.4 | -1.18 | 0.965 |  |  | 2 |  | 
12 | CCC(=O)C(CC(C)N(C)C)(c1ccccc1)c1ccccc1 (configuration not stated) | -9.47 | 1.06 | 0.15 | 0.89 | 21.1 | 7.77 | 0.899 |  |  | 2 |  | 
13 | CN1C2CC(OC(=O)[C@H](CO)c3ccccc3)C[C@H]1CC2O (some centres not stated) | 17.4 | 1.3 | -1.97 | 0.75 | 83.9 | 4.44 | 1.3 |  |  | 2 |  | 
14 | COC(=O)C1C(OC(=O)c2ccccc2)CC2CCC1N2C (configuration not stated) | -2.13 | 1.1 | -9 | 0.85 | 32 | -26.1 | 1.26 |  |  | 2 |  | 
15 | CC1CC[C@@]2(NC1)OC1CC3C4CC=C5CC(O)CCC5(C)C4CCC3(C)C1[C@@H]2C (some centres not stated) | 0.23 | 1.05 | -8.79 | 1.04 | 64.7 | -2.74 | 0.556 |  |  | 2 |  | 
16 | CN1C2CCC1C(C(=O)O)C(OC(=O)c1ccccc1)C2 (configuration not stated) | -11.5 | 0.85 | -9.16 | 1.03 | 41.5 | -21 | 1.17 |  |  | 2 |  | 
17 | CCNC(C)Cc1cccc(C(F)(F)F)c1 (configuration not stated) | -12 | 1.17 | -3.67 | 0.91 | 15.7 | -14.9 | 1.24 |  |  | 2 |  | 23.3% (inactive)
18 | COC12CC[C@@]3(C[C@@H]1C(C)(O)C(C)(C)C)[C@H]1Cc4ccc(O)c5c4[C@@]3(CCN1CC1CC1)[C@H]2O5 (some centres not stated) | 26.4 | 1.52 | 5.39 | 1.25 | -0.68 | -3.06 | 1.02 |  | 1.01 |  |  | 
19 | CCCCCc1cc(O)c2c(c1)OC(C)(C)C1CCC(C)=CC21 (configuration not stated) | 5.35 | -0.54 | -0.11 | 2.94 | 34.7 | -3.83 | 0.291 |  | 0.893 |  |  | 
20 | CN1CC[C@]23c4c5ccc(O)c4O[C@H]2C(=O)CCC3[C@H]1C5 (some centres not stated) | 7.55 | 1.13 | -11.3 | 1.11 | -0.68 | 20.7 | 1.27 |  |  | 2 |  | 
21 | CN1C(=O)C(O)N=C(c2ccccc2)c2cc(Cl)ccc21 (configuration not stated) | -6.64 | 1.21 | 0.82 | 0.99 | 8.84 | 4.66 | 1.05 |  |  | 2 |  | 
